Laboratory results: PubChem BioAssay
Calls of active or inactive are those of the source.

Columns and labels:
Albumin (Bos taurus) = Albumin (Bos taurus) (UniProt P02769); test: compounds binding labelled BSA control protein – biochemical, small-molecule microarray, Alexa647 label, 635/667 nm fluorescence, artefact control for SMM control protein annotation, profiling panel (AID 1118); conditions: BSA-A647 binding, fluorescence 635 nm, higher = more signal;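 note: score merges 667 nm emission intensity and signal-to-noise per printed compound spot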
[1] = probe aXIP binding to arrayed compounds – biochemical, NeuroSMM set, 635/667 nm fluorescence, primary screen (AID 1119); conditions: small-molecule microarray, higher = more signal, called active from +8 up or from −8 down;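 note: probe is the protein aXip251-270 applied at 1 µg/mL to compound-printed slides; binding of probe to printed compounds measured as 667 nm fluorescence plus signal to noise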
[2] = probe aNOTCH3 binding on compound microarray – biochemical, small-molecule microarray, 635/667 nm fluorescence, primary screen (AID 1120); conditions: higher = more signal;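 note: probe is a biotin-tagged antibody raised against NOTCH3 rather than NOTCH3 protein; score merges spot fluorescence near 667 nm with spot signal to noise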
[3] = probe aNOTCH2 binding on compound microarray – biochemical, small-molecule microarray, 635/667 nm fluorescence, primary screen (AID 1121); conditions: higher = more signal;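 note: score merges feature fluorescence read at 667 nm with its signal to noise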
[4] = target: Carbonic anhydrase 2 (Homo sapiens) (UniProt P00918); test: compounds binding carbonic anhydrase 2 – biochemical, small-molecule microarray, Alexa647-labelled CAII, profiling panel (AID 1122); conditions: CAII-A647 binding fluorescence, higher = more signal
[5] = COS7 lysate on small-molecule microarray, probe aHis, 635 nm (AID 1123); conditions: COS7 cell lysate, fluorescence, higher = more signal;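 note: z-score combines 667nm fluorescence intensity with signal-to-noise per printed compound spot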
[6] = probe aLAP1 signal on lysate-treated microarray – cell lysate, small-molecule microarray, COS7 lysate, primary screen (AID 1124); conditions: probe aLAP1, fluorescence, higher = more signal;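 note: lysate comes from COS7 cells expressing LAP1 and is applied at 0.3 µg/mL; score merges spot fluorescence near 667 nm with signal-to-noise over triplicate slides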
Sam68 (KHDRBS1) = test: compounds binding KHDRBS1 protein – biochemical, small-molecule microarray, 635 nm fluorescence, primary screen (AID 1125); conditions: higher = more signal;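 note: score merges 667 nm channel intensity with signal to noise over triplicate slides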
[7] = tested on: Chordin-like protein 2 (CHRDL2); test: compounds binding chordin-like 2 – biochemical, small-molecule microarray, 635 nm fluorescence, primary screen (AID 1126); conditions: fluorescence 635 nm, higher = more signal;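 note: printed compound slides probed with Chrdl2 protein at 4 µg/mL for 1 h at 4 C; score merges 667 nm emission intensity with signal to noise over three replicate slides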
[8] = target: Concanavalin-A (Canavalia ensiformis) (UniProt P02866); test: compounds binding concanavalin A lectin – biochemical, small-molecule microarray, Alexa647 label, 635 nm, artefact control for SMM control protein annotation, primary screen (AID 1127); conditions: ConA-A647 binding fluorescence, higher = more signal;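 note: z combines 667 nm emission intensity with signal-to-noise across three replicate slides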
[9] = compounds binding Alexa647 anti-His antibody – biochemical, small-molecule microarray, 635 nm fluorescence, artefact control for SMM control protein annotation, primary screen (AID 1128); conditions: higher = more signal;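 note: score merges feature fluorescence with signal-to-noise for each printed compound spot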
[10] = tested on: Human papillomavirus type 1a E7 protein (residues 1-88); test: HPV1a E7 small-molecule binders, primary screen, biochemical, small-molecule microarray, residues 1-88, 635 nm (AID 1129); conditions: small-molecule microarray binding, fluorescence 635 nm; higher = more signal
[11] = target: Focal adhesion kinase 1 (Homo sapiens) (UniProt Q05397); test: PTK2 protein binding on printed compound slides – biochemical, small-molecule microarray, 635/667 nm fluorescence, BSA, DTT, primary screen (AID 1130); conditions: 635 nm fluorescence, higher = more signal;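 note: composite of spot emission at 667 nm and signal to noise over triplicate slides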
[12] = tested on: Fibrinogen (Alexa647-labelled); test: Alexa647-fibrinogen binding to printed small molecules – biochemical, small-molecule microarray, 635/667 nm fluorescence, artefact control for SMM control-protein annotation, profiling panel (AID 1131); conditions: fibrinogen-A647 binding fluorescence, higher = more signal;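 note: z-score merges 667 nm fluorescence with per-spot signal-to-noise over triplicate slides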
[13] = target: Follistatin (Homo sapiens) (UniProt P19883); test: FST protein binding to printed compounds – biochemical, small-molecule microarray, 635/667 nm fluorescence, primary screen (AID 1132); conditions: 635 nm fluorescence, higher = more signal
[14] = target: Fibroblast growth factor 2 (Homo sapiens) (UniProt P09038); test: basic fibroblast growth factor binding to printed compounds – biochemical, small-molecule microarray, 635/667 nm fluorescence, primary screen (AID 1133); conditions: FGF2, fluorescence 635/667, higher = more signal
[15] = JC-1 mitochondrial potential readout, lung cancer cells – cell-based, A549, JC-1 fluorescence, basal, 24 h, 100 nL, profiling panel (AID 1138); conditions: higher = more signal;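 note: A549 lung adenocarcinoma cells under basal conditions with no added stimulus; test concentration not given here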
Lefty1 = Lefty1 protein binding to printed compounds – biochemical, small-molecule microarray, 635/667 nm fluorescence, primary screen (AID 1139); conditions: fluorescence 635/667, higher = more signal
[16] = tested on: wheat germ agglutinin (Triticum aestivum), Alexa647-labelled; test: Alexa647-WGA lectin binding to printed small molecules – biochemical, small-molecule microarray, 635/667 nm fluorescence, artefact control for SMM control-protein annotation, profiling panel (AID 1140); conditions: WGA-A647 binding, 635 nm fluorescence, higher = more signal;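 note: score merges 667 nm feature emission with signal to noise over triplicate slides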
[17] = target: Luciferin 4-monooxygenase (Photinus pyralis) (UniProt P08659); test: inhibition of purified Photinus pyralis luciferase – biochemical, luminescence, purified enzyme, 2006 set, primary screen (AID 1141); conditions: purified firefly luciferase, SteadyGlo luminescence, 30 min; higher = more signal, called active from +8 up or from −8 down;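 note: cell-free assay with purified firefly luciferase at 100 ng per well in PBS; test concentration not given here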
Sequence of Luciferin 4-monooxygenase (Photinus pyralis) (P08659 whole entry, looked up): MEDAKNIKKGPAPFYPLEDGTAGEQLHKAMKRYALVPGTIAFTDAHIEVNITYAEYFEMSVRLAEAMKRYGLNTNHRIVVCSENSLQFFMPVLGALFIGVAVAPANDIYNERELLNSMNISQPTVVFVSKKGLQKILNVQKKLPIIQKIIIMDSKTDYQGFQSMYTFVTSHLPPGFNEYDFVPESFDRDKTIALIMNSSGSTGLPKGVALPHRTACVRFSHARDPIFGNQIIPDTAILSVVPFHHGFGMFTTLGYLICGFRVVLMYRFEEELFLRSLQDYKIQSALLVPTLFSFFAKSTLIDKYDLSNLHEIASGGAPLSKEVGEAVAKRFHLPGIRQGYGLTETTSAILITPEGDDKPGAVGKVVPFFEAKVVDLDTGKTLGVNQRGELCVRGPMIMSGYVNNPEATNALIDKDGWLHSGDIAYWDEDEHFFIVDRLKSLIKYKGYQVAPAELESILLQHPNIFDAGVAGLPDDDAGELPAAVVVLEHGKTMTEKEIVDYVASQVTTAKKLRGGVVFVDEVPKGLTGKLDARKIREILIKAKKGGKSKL

Sequence of Concanavalin-A (Canavalia ensiformis) (P02866 whole entry, looked up): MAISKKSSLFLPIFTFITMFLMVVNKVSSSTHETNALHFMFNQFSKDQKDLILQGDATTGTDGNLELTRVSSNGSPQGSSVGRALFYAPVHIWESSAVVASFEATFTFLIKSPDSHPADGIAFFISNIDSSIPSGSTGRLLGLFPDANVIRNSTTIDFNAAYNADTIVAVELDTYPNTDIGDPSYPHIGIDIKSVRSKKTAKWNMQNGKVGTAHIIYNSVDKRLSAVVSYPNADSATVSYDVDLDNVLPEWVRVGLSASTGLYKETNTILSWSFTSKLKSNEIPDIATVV
Sequence of Fibroblast growth factor 2 (Homo sapiens) (P09038 whole entry, looked up): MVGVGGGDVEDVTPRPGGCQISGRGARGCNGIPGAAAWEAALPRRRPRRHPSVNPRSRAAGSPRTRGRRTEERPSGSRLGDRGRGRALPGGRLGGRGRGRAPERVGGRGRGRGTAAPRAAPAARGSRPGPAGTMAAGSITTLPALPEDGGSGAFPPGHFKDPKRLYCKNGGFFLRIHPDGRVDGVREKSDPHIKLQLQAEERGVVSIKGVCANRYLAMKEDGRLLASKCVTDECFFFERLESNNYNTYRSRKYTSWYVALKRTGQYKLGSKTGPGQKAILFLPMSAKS
Sequence of Albumin (Bos taurus) (P02769 whole entry, looked up): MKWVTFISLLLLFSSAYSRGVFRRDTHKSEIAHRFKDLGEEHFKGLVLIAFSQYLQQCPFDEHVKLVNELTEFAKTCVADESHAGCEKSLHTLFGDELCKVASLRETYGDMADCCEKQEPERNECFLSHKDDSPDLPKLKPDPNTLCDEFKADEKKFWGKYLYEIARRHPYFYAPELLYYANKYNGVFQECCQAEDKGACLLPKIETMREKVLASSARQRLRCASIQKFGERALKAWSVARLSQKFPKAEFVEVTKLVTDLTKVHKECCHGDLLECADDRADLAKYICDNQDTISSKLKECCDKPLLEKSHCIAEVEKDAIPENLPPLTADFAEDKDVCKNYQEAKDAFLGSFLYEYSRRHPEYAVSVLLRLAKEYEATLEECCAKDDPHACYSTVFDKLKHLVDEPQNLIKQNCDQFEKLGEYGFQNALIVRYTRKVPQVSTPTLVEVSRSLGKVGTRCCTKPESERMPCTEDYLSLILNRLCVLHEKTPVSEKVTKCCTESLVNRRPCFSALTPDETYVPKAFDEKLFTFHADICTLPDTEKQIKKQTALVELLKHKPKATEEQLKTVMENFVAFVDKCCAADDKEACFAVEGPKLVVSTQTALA
Sequence of Focal adhesion kinase 1 (Homo sapiens) (Q05397 whole entry, looked up): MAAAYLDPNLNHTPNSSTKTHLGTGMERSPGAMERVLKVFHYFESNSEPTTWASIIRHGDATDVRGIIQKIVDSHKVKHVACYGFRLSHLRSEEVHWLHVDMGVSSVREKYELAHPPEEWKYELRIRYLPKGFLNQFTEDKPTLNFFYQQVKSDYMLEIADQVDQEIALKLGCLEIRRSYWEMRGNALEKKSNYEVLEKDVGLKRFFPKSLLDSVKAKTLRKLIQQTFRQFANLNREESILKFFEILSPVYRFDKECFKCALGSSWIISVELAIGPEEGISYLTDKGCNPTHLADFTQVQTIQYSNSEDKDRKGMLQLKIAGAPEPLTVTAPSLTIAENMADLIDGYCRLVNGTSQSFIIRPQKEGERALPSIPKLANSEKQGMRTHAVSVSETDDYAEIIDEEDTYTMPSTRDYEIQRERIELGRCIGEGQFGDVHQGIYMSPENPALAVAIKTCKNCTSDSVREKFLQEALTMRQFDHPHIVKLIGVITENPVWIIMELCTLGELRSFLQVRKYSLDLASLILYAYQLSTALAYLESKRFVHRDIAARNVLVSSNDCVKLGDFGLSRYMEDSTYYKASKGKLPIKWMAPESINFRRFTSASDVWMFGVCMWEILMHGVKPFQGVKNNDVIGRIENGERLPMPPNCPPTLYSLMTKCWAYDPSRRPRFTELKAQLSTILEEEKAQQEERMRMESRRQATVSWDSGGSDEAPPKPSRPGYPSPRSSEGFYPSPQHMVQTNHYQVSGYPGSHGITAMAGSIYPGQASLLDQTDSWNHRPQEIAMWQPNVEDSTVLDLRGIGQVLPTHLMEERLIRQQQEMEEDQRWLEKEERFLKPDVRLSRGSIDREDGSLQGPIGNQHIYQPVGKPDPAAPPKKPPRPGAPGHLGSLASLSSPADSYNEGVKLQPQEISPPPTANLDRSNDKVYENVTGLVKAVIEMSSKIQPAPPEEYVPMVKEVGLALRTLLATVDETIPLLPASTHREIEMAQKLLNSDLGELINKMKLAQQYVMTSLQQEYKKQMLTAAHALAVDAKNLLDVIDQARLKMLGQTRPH
Sequence of Follistatin (Homo sapiens) (P19883 whole entry, looked up): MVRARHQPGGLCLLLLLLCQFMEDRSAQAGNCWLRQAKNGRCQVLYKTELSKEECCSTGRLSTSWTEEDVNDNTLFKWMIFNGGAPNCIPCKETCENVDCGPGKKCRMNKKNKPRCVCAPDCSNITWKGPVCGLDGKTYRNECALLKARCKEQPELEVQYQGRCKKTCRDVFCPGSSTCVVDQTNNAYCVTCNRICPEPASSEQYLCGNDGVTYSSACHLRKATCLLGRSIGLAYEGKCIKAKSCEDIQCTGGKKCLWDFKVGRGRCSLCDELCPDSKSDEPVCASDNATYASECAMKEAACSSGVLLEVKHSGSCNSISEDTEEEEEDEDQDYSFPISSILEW

SMILES	composite z-score (Albumin (Bos taurus))	composite Z-score [1]	composite z-score [2]	composite z-score [3]	composite z-score [4]	composite z-score [5]	composite z-score [6]	composite z-score (Sam68 (KHDRBS1))	composite z-score [7]	composite z-score [8]	composite z-score [9]	composite z-score [10]	composite z-score [11]	composite z-score [12]	composite z-score [13]	composite z-score [14]	z-score [15]	composite z-score (Lefty1)	composite z-score [16]	z-score [17]
CCCCN1CC=CC23O[C@@H]4/C=C\CCC(C)OC(=O)C4[C@H]2C(=O)N(C(CO)C(C)C)[C@@H]3C1=O (stereo not given in full)	0.751	0.443 (inactive)	-0.126	-0.12	0.815	-0.407	1.13	-0.468	0.212	-0.409	-0.0545	-0.205	-0.35	-0.188	0.508	0.149	-0.0444	0.774	-0.0541	0.323 (inactive)
CCOC(=O)c1ccc(NC(=O)O[C@H]2[C@H](OC(=O)Nc3ccc4c(c3)OCO4)[C@H](OC(=O)Nc3ccc4c(c3)OCO4)[C@@H](OC)O[C@@H]2CO)cc1	0.0541	1.52 (inactive)	0.411	0.077	0.49	1.52	0.551	1.3	0.393	1.18	1.73	1.26	0.812	1.01	1.38	1.42	-0.551	1.24	0.743	-9.03 (active)
NC(N)=NCCCn1cc(CNC(=O)[C@@H](N)Cc2ccccc2)nn1	0.0958	0.79 (inactive)	0.0126	-0.0279	0.948	0.96	0.155	-0.103	0.57	-0.739	0.499	-0.505	-0.242	-0.845	1.42	0.943	-0.55	1.05	0.465	0.36 (inactive)
COC(=O)Cn1c(C(=O)N(C)C)cc2c1C[C@H]1CN(C(=O)c3ccccc3)[C@@](Cc3ccc(F)cc3)(C(=O)OC)[C@@H]21	0.944	-0.155 (inactive)	0.541	0.267	0.884	0.56	0.108	-0.167	0.0171	0.136	2.12	1.02	1.25	0.19	-0.258	0.386	0.354	-0.278	1.3	0.897 (inactive)
CC(C)N1C(=O)c2ccccc2[C@@H](C(=O)NC2CC2)[C@@H]1c1ccc(CO)cc1	0.368	0.131 (inactive)	0.0246	-0.161	0.742	0.467	0.37	0.343	0.593	0.697	1.89	0.934	-0.361	0.868	1.04	1.08	1.04	0.147	0.22	-0.161 (inactive)
[N-]=[N+]=Nc1ccccc1[C@@H]1OC(c2ccc(OCCCO)cc2)=N[C@]1(Cc1ccccc1)C(=O)NCC(O)CO (stereo not given in full)	0.937	0.66 (inactive)	0.453	0.178	0.765	3.2	1.14	0.897	-0.638	0.468	2.23	0.95	0.587	0.966	1.4	1.06	1.63	-0.823	1.2	-4.93 (inactive)
O=C1O[C@@H](c2ccccc2)[C@@H](c2ccccc2)N2[C@@H](c3ccc(O)cc3)[C@]3(C(=O)Nc4ccc(C#CC5(O)CCCCCC5)cc43)[C@@H](C(=O)NC[C@H](O)c3ccccc3)[C@H]12	0.0697	0.2 (inactive)	-0.262	-0.0984	0.547	1.05	0.632	0.686	-0.703	0.221	0.326	0.899	0.551	0.151	-0.538	-0.322	-1.31	-0.218	0.297	0.27 (inactive)
CO[C@H]1O[C@H](CO)[C@@H](OC(=O)Nc2ccccc2-c2ccccc2)[C@H](OC(=O)Nc2ccc3c(c2)OCO3)[C@H]1OC(=O)Nc1ccc2c(c1)OCO2	0.902	0.806 (inactive)	0.211	-0.103	0.498	2.8	1.11	1.31	0.454	1.06	1.02	1.24	1.11	0.941	1.23	0.993	-0.499	0.63	1.1	-6.15 (inactive)
C=C(COC)C(=O)CC[C@@H](OC(=O)c1cccnc1)c1ccc(OCCO)cc1	-0.283	0.517 (inactive)	0.176	0.0362	0.751	1	0.211	0.629	1.12	0.388	0.282	0.659	-0.157	0.108	1.4	1.78	0.822	1.21	0.237	-3.79 (inactive)
COCCOC(=O)N1C(=O)[C@@]2(c3cc(C#CCNC(N)=O)ccc31)[C@H](C(=O)N1CCc3cc(OC)c(OC)cc3C1)[C@H]1C(=O)O[C@H](c3ccccc3)[C@H](c3ccccc3)N1[C@@H]2c1ccccc1OCCO	0.577	-0.0476 (inactive)	0.123	-0.126	0.577	1.33	0.383	1.29	0.855	0.794	1.16	0.778	0.378	0.757	1.2	1.48	-1.12	0.716	0.524	-0.709 (inactive)
CN(C)CCCNC(=O)[C@@H]1c2ccccc2C(=O)N(Cc2ccccc2Cl)[C@H]1c1ccc(CO)cc1	0.301	0.247 (inactive)	-0.236	-0.0993	0.73	1.17	0.982	0.671	-0.349	-0.284	1.3	0.51	-0.0522	0.462	-0.0713	-0.0728	1.53	-0.92	1.05	-0.751 (inactive)
